# Pf growth 48h: inhibits P. falciparum growth in the first generation, 48 h; hit rate 5.9% among 310,000; Potency, µM (doses to about 28.7 µM), usual class: inhibitors; P. falciparum luciferase growth in erythrocytes, 48 h
#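 Parasite viability was followed by luminescence of a genomically integrated firefly luciferase. Cultures held 0.1% parasitemia at 2% hematocrit (final), incubated under 5% CO2 at 37 C.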
# Pf growth 96h: P. falciparum growth inhibition at 96 hour, primary screen for plastid delayed-death inhibitors; P. falciparum luciferase reporter growth, 96 h; Potency, µM (titrated, usually from 28.7 µM), actives largely listed as inhibitors; hit rate 6.9% among 320,000
#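 Infected RBCs, 2% Hct / 0.05% parasitemia final; luciferase-reporter P. falciparum; cpd 96 h, 37 C, 5% CO2; luciferase detection reagent; luminescence.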
# CHX counter: affects cycloheximide protein synthesis inhibition readout, counter-screen. cell reporter, cycloheximide protein synthesis inhibition counterscreen. max response, %. hit rate 12% among 300,000; in the data active = max response mostly above about 13%, no sharp cut-off; inactive = mostly below about 14%; note: read at 38.3 µM for the half of the compounds with a filed dose
# HCMV antiviral: blocks human cytomegalovirus replication; HFF cells, HCMV-luciferase reporter, 72 h; hits give low values; activity change, negative = inhibition, % at 57.5 µM; hit rate 4.5% among 410,000; in the data active = activity change below about -60%; inconclusive = no clear call, values can overlap the other calls; inactive = above about -39%
#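 Compounds were evaluated in HFFs infected with an HCMV luciferase reporter virus (MOI 1 PFU/cell). Luciferase in lysates collected 72 h post infection served as the replication measure.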
# Shiga toxin inh: inhibitors of Shiga toxin in Vero cells; Vero cells, Shiga toxin protein synthesis inhibition reporter; inhibition, % at 38.7 µM; hit rate 9.2% among 290,000; in the data active = inhibition mostly above about 28%, no sharp cut-off; inactive = mostly below about 43%
# A number is an active result; – = inactive; ? = inconclusive; · = no result given; [ ] = dose if it differs, or a comment. An excerpt weighted towards active compounds, which were near 20% of everything screened. Unless noted, calls come from the whole dose curve; as a rule, active = well fitted inhibition curve with a large enough effect; inconclusive = small, poorly fitted or top-dose-only effect, or another doubt; inactive = no such curve, though single readings can be large or run the other way.
SMILES,Pf growth 48h,Pf growth 96h,CHX counter,HCMV antiviral,Shiga toxin inh
COc1ccc(N/N=C(/N=Nc2nc(C)cc(=O)[nH]2)c2ccccc2)cc1,1.7µM,·,62,-89,91
Cc1oc(-c2ccc(Cl)cc2)nc1CS(=O)CC(=O)NCCCN1CCCC(C)C1 (centres undefined),–,–,–,–,–
O=C(CSc1nnc(NC(=O)c2cccc(Br)c2)s1)NCC1CCCO1 (centres undefined),–,–,–,-98,–
COc1cc(OC)c(C2=NOC(C(=O)N3CCCc4ccccc43)C2)cc1Cl (centres undefined),·,8.28µM,–,–,–
CCCCCCSc1ccc([C@H]2N[C@@](CC(C)C)(C(=O)OC)[C@H]3C(=O)N(C)C(=O)[C@@H]23)cc1OC,6.57µM,4.65µM,·,–,·
Clc1ccc(OCC#CCN2CCCC2)cc1,–,–,23,–,61
CCOc1cc(C(=O)Nc2ccc3c(c2)OCO3)ccc1OC(F)F,–,9.28µM,23.0,?,–
O=C(c1ccccc1)c1ccc(NCCCn2ccnc2)c([N+](=O)[O-])c1,?,11.7µM,–,?,–
CCN(CC)c1ccc(C(=O)OCC(=O)NC(C)(C)C)cc1,–,–,–,–,–
COc1ccc(C(=O)CSc2nnc3ccccn23)cc1OC,–,?,22.3,–,–
O=c1oc2ccccc2cc1-c1nc(-c2ccccc2)no1,–,–,35.7,·,106.7
CCOC(=O)c1ccc(NC(=O)N2CCc3ccccc3C2)cc1,?,–,30.3,?,–
Cc1ccc(-c2nc3ccccn3c2Nc2ccccc2C)s1,·,·,·,–,·
Cc1ccc(Cc2nc(-c3ccccn3)no2)cc1,–,–,41,–,69
O=C(COC(=O)c1ccccn1)Nc1nc(-c2cccc([N+](=O)[O-])c2)cs1,–,–,18,–,–
O=S(=O)(NCCc1csc2nc(-c3ccc(F)cc3)nn12)c1ccc2c(c1)OCCO2,·,·,·,–,·
COc1cc(NC(=S)N2CCCC(CO)C2)cc(OC)c1 (centres undefined),–,–,–,–,–
COc1cc(C(O)c2nc(-c3cccc(F)c3)cs2)ccc1F (centres undefined),·,·,·,–,·
COC(=O)c1ccc2nc(C)cc(Nc3ccc(N(C)C)cc3)c2c1,1.65µM,?,–,–,–
Cc1cccn2c(=O)c3cc(C(=O)NC4CCCC4)c(=N)n(CC4CCCO4)c3nc12 (centres undefined),?,–,–,–,–
CCNc1c(NC(=O)COc2ccc(Cl)cc2)c(=O)oc2ccccc12,?,?,–,–,–
COc1ccc(-c2nc3ccccc3n(CC(C)C)c2=O)cc1,·,·,·,–,·
Cc1cccc(Nc2nc(N)nc(CSC(=S)N3CCOCC3)n2)c1,–,–,–,–,–
Fc1ccc(Nc2nc(-c3ccc(F)cc3)c3c(n2)-c2ccccc2OC3)cc1,·,·,·,–,·
O=C(NCc1nc2ccccc2[nH]1)C1=C[C@@H](c2ccccc2)C[C@@H](OCCCCO)O1,0.0033µM,–,–,–,–
SMILES,Pf growth 48h,Pf growth 96h,CHX counter,HCMV antiviral,Shiga toxin inh
COc1ccccc1NC(=O)CN1CCCCC1,–,–,–,–,–
Cc1cc(OCC(=O)N(Cc2ccc(N(C)C)cc2)CC2CCCO2)ccc1Cl (centres undefined),·,·,·,–,·
C[n+]1cccc(/C=N/NC(=O)CC23CC4CC(CC(C4)C2)C3)c1,?,0.59µM,–,?,–
CC(C)NC(=O)CSc1nnc(-c2ccc(F)cc2)c2ccccc12,?,–,–,?,–
COc1ccc([C@@H]2[C@@H]3C(=O)N(C(C)(C)C)C(=O)[C@@H]3[C@]3(C)C(=O)N(c4cccc(C)c4)C(=O)N23)cc1,–,–,–,–,–
CCCCNc1nc2c(c(=O)n(Cc3ccc(Cl)cc3)c(=O)n2C)n1C,·,·,·,–,·
Cc1ccc(OCC(COCc2ccccc2)NC(C)C)cc1 (centres undefined),·,·,·,–,·
CC(=O)CCc1ccc(OCC(O)CNCCOc2ccc(C)cc2)cc1 (centres undefined),–,–,–,–,–
CC1(C)CC(=O)C2=C(C1)N(CCN1CCOCC1)C1=C(C(=O)CC(C)(C)C1)C2c1ccc(Cl)c([N+](=O)[O-])c1,?,–,–,–,–
N#C/C(=C(/O)CN1CCOCC1)c1nc(-c2ccccc2)cs1,·,?,–,–,–
CC(C)COP(=O)(CNC(=O)CN1C(=O)c2ccccc2S1(=O)=O)OCC(C)C,–,–,–,–,–
CCCOc1ccc(-c2nonc2NC(=O)c2cc(OC)c(OC)c(OC)c2)cc1OCCC,·,·,·,-76,·
O=c1cc(-c2ccccc2)[nH]c2nc3ccccc3n12,?,?,40.1,–,64.4
Cc1ccc(S(=O)(=O)N2CCN(c3ncccn3)CC2)cc1C,·,·,·,–,·
CC(=O)N(/N=C/c1cccc(C)c1)c1nc(-c2ccc(Br)cc2)cs1,?,12µM,–,–,–
S=C(NCCc1ccccc1)NC1CCCCCC1,–,–,51,–,73
CN(C)Cc1c(O)ccc2c(=O)c(-c3ccc(Cl)cc3)coc12,–,?,14,–,–
O=c1[nH]c(C2CCN(S(=O)(=O)/C=C/c3ccccc3)CC2)nc2c1nnn2Cc1ccccc1,4.7µM,–,–,?,–
Cc1nn(-c2ccc(N3CCOCC3)nn2)c(C)c1CCC(=O)Nc1ccc(F)cc1F,·,·,·,–,·
CC1=C(SCc2ccccc2)C(=O)c2ccccc2C1=O,·,·,·,–,·
O=C(CSc1nnc(CNC(=O)c2ccco2)o1)Nc1nc2ccccc2s1,–,?,–,–,–
Cc1nc2c(-c3ccc(F)cc3)c(C)nn2c(C)c1CCC(=O)N1CCOCC1,·,?,–,–,–
Cc1c(Nc2ncccc2C(=O)O)cccc1C(F)(F)F,–,–,·,–,·
COc1ccc(NC(=O)Cn2c(=O)n(CCCC(=O)NCc3ccccc3OC)c(=O)c3ccccc32)cc1Cl,·,·,·,–,·
COc1ccc(CN(C)CC(=O)Nc2cc3oc4ccccc4c3cc2OC)c(OC)c1,?,9.28µM,–,–,–
SMILES,Pf growth 48h,Pf growth 96h,CHX counter,HCMV antiviral,Shiga toxin inh
O=C(Nc1ccccc1)c1ccc2ccccc2n1,–,–,49.3,–,93.6
Cc1c2c(nc3nnnn13)CCCC2,–,–,–,–,–
Nc1cc(=O)[nH]c(SCC(=O)Nc2cc(S(=O)(=O)N3CCCCC3)ccc2Cl)n1,?,?,·,–,·
CC(=O)NC1(C(F)(F)F)NC(=O)N(c2ccc(F)cc2)C1=O (centres undefined),–,–,–,–,–
COc1cc(C(C)=O)ccc1OCc1nnc(-c2ccccc2Br)o1,?,?,16,–,60
COC(=O)/C=C/c1ccc(-n2ccnc2)cc1,–,–,40,–,38
